TDP1 cell CPT = DT40-hTDP1 cell growth loss with CPT; AID 686979; Potency, µM (doses to about 46.2 µM), inactives show at the top dose activity change, negative = growth inhibition, most hits filed as inhibitors; 12% of 420,000 active; chicken DT40 Tdp1-/-;hTDP1 cells + 20 nM CPT, ATP luminescence, 48 h; also: nearly all actives have a fitted effect of over 55% in size
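Chicken DT40 Tdp1-/- cells complemented with human TDP1, 400 cells/well, exposed to compounds plus 20 nM camptothecin for at least 48 h at 37 C; viability read as ATP content by CellTiter-Glo luminescence.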
DT40 TDP1 no CPT = qHTS for Inhibitors of human tyrosyl-DNA phosphodiesterase 1 (TDP1): qHTS in cells in absence of CPT; DT40 Tdp1-/- hTDP1 cells, no CPT, ATP luminescence, 48 h; 15% of 420,000 active; Potency, µM (series often up to 46.2 µM), for inactives: top-dose activity change, negative = growth inhibition, most hits filed as inhibitors; AID 686978, 2013; also: nearly all actives have a fitted effect of over 55% in size
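DT40 Tdp1-/-;hTDP1 cells, no CPT (DMSO vehicle only), 400 cells/well; compounds pin-transferred; ≥48 hr, 37 °C; CellTiter-Glo 30 min RT dark, luminescence read.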
VP16 counter = counter-screen for ROR gamma inhibitors: Gal4-VP16 reporter; Drosophila S2 Gal4-VP16 UAS-luciferase, luminescence, 20 h; Potency, µM (highest dose often 53.6 µM), for inactives: top-dose activity, negative = inhibition, most hits filed as inhibitors; 3.5% of 310,000 active; AID 2546;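 also: Gal4-VP16 expression switched on by copper sulfate through the metallothionein promoter; nearly all actives have a fitted effect of over 50% in size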
ALOX12 inh = blocks human arachidonate 12S-lipoxygenase; purified 12hLO, xylenol orange hydroperoxide absorbance; Potency, µM (top dose mostly 108 µM), for the others: top-dose activity change, negative = inhibition, usual class: inhibitors; 1.1% of 580,000 active
Target sequence (P18054 whole entry, looked up): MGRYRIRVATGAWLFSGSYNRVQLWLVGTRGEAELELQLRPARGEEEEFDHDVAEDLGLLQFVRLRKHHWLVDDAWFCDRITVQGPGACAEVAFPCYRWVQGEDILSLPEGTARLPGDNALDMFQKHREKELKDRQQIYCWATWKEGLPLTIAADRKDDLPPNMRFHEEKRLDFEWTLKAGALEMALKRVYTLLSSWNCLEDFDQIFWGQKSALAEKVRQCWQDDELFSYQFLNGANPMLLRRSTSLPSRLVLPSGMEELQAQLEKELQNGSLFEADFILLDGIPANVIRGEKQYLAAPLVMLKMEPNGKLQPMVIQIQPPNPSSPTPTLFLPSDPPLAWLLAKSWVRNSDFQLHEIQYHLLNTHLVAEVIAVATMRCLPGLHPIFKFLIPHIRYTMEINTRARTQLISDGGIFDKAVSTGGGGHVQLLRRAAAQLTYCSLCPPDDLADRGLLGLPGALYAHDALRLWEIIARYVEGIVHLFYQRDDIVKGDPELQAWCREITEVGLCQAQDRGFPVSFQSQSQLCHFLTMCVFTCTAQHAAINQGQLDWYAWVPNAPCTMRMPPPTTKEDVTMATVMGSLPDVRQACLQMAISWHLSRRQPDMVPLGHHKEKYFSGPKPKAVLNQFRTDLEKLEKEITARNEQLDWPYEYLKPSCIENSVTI
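Purified human 12hLO (150 nM final) in 25 mM Hepes, 0.01% Triton X-100, pH 7.0 was preincubated 15 min at room temperature with compound. Then 40 uM arachidonic acid was added, 30 min. Hydroperoxide was read by Fe-XO absorbance ratio 573/405 nm.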
RORg inh = blocks mouse ROR gamma transcriptional activity. 5.4% of 310,000 active. P51450. Drosophila S2 Gal4-RORgamma UAS-luciferase reporter, 20 h. Potency, µM (series often up to 53.6 µM), for inactives: at the highest dose activity change, negative = inhibition, most hits filed as inhibitors; also: nearly all actives have a fitted effect of over 60% in size
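Luminescence from a UAS-regulated Photinus luciferase reporter in stably transfected Drosophila Schneider cells is measured; decreased signal marks ROR gamma inhibition. Fusion expression is induced by 700 uM copper sulfate for 20 hr.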
ELG1 DNA repair = blocks ELG1-dependent DNA repair in HEK293T cells. AID 504467. 2.3% of 330,000 active. Potency, µM (highest dose often 46.1 µM), for the others: at the highest dose activity change, negative = inhibition, most hits filed as inhibitors. HEK293T ELG1-luciferase reporter, luminescence, 16 h; DNA damage induced by 5-fluorouridine; also: nearly all actives have a fitted effect of over 55% in size
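Step one: seed 2,000 cells per well. Step two: pin-transfer compound or DMSO alongside 5-fluorouridine. Step three: incubate 16 hr, 37 °C, 5% CO2. Step four: add ONE-Glo, wait 30 min, read luminescence.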
Numbers without * were called inactive; ? = inconclusive; / = no result shown; ! = not confirmed by another sample; [ ] = remark or other dose. Hits are enriched below; roughly 15% of the tested compounds scored in any of these assays. Calls follow the shape of the dose curve; as a rule, active = well fitted curve in the direction sought with a large enough effect; inconclusive = small, poorly fitted or top-dose-only effect, or another doubt; inactive = no such curve, though single readings can be large; an effect the other way counts as inactive or inconclusive. % is scaled to controls: 0 for no effect and ±100 for the full control effect; potency is read from the fitted curve at half-maximal effect.

SMILES	TDP1 cell CPT	DT40 TDP1 no CPT	VP16 counter	ALOX12 inh	RORg inh	ELG1 DNA repair
CCC(=O)[C@@]1(C)[C@H](C)C[C@H]2[C@@H]3CCC4=CC(=O)C=C[C@]4(C)[C@H]3[C@@H](O)C[C@@]21C	13µM*	16µM*	/	7%	/	?
COc1ccc(C)cc1NC(=O)C1CCCN(S(=O)(=O)c2ccc3c(c2)CCCN3C(C)=O)C1 (centres undefined)	?	?	1%	?	7%	-6%
Cc1[nH]c(C(=O)NOCc2ccccc2)c(C)c1C(=O)OC(C)C	/	/	/	4%	/	/
COc1ccc(C(=O)N(Cc2ccccc2)c2cccc(C)c2)cc1	15µM*	?	2%	44%	5%	?
Cc1cc(C)c(-c2csc(NC(=O)C3=COCCO3)n2)c(C)c1	?	-76%	/	0%	/	13%
CCc1ccc(-c2nc(CN3CCC(C(=O)NCc4ccc(F)cc4)CC3)c(C)o2)cc1	?	?	-10%	-25%	12%	15µM*
O=C(NCC(O)COc1cccc(F)c1)c1ccoc1 (centres undefined)	/	/	/	10%	/	/
CCc1ccc(NC(=O)Cn2nc3c(cc2=O)CC(C)CC3)cc1 (centres undefined)	/	/	/	-4%	/	/
COC(=O)CCNC(=O)c1cc(-c2cccs2)nc2ccccc12	/	/	/	-3%	/	/
O=C(COc1ccccc1Cl)Nc1cccc(NC(=O)c2ccco2)c1	/	/	/	7%	/	/
O=C(CCNC(=O)c1ccco1)Nc1nc2ccccc2s1	7%	0%	/	-30%	/	?
CCN(Cc1ccc(OC)c(F)c1)C(=O)CCl	4.1µM*	4.1µM*	-12%	-2%	-30%	?
Cn1c2c(c(=O)n(C)c1=O)C(C(F)(F)F)(C(F)(F)F)N=C(C1CCCCC1)N2	18µM*	26µM*	0%	2%	25%	?
CCN(CCO)C(=O)[C@H]1C[C@@](CC)(C(=O)O)N(C)[C@H]1c1ccc(OC)cc1	/	/	/	7%	/	/
CCOCCCNC(=O)c1cc2cc(C)ccc2nc1C	/	/	/	10%	/	/
CCc1nc2c(c(-c3ccc(Cl)cc3)n1)CN(Cc1ccc(OC)cc1)CC2	/	/	/	10%	/	/
COc1ccc(Oc2coc3cc(OC(=O)c4cccs4)ccc3c2=O)cc1	-21%	-28%	5%	3%	6%	19%
C=CCNC(=O)N1CCC(O)(c2csc(CN3CCc4ccccc4C3)n2)CC1	/	/	/	14%[176 µM]	/	/
CCOC(=O)c1cnc2ccccc2c1Nc1ccc2c(c1)OCCO2	?	?	?	?	11µM*	?
COc1ccccc1N1CCN(C(=O)c2ccc3[nH]c(C)c(C)c3c2)CC1	1.3µM*	1µM*	5%	0%	21%	?
CCN(c1ccc(OC)cc1)S(=O)(=O)c1nnc(NC(=O)c2ccccc2Cl)s1	?	16µM*!	-7%	-23%	20%	2%
CN1CCN(CCOCCOc2c(Cl)cc(Cl)cc2Cl)CC1	?	16µM*	/	?	/	/
O=c1cc2oc3cc(O)c(O)cc3c(-c3ccccc3[N+](=O)[O-])c-2cc1O	21µM*	23µM*	?	?	-32%	21µM*
Cn1cc(C(=O)NCCNS(=O)(=O)c2ccccc2)c2ccccc21	/	/	/	18%	/	/
O=[N+]([O-])c1cccc(-c2csc(Nc3ccccc3)n2)c1	?	29µM*	?	-24%	?	?
SMILES	TDP1 cell CPT	DT40 TDP1 no CPT	VP16 counter	ALOX12 inh	RORg inh	ELG1 DNA repair
CNc1ccccc1	5%	10%	6%	12%	-20%	12%
CCOC(=O)c1cc(-c2ccc(OC)cc2)n(CCC(=O)NCCN2CCC(C)CC2)c1C	?	?	-4%	-17%	-13%	2%
CCOCCn1c(=O)[nH]c2cc(C(=O)NCc3cc(=O)[nH]c(C)n3)ccc21	/	/	/	20%	/	/
CCc1nnc(NC(=O)C(NS(=O)(=O)c2ccc3c(c2)OCCO3)C(C)C)s1 (centres undefined)	-24%	-23%	-8%	35µM*	12%	-23%
CCOC(=O)c1cc(CC)sc1NC(=O)c1cc([N+](=O)[O-])ccc1N1CCOCC1	3.7µM*	1.3µM*	-7%	0%	-14%	-4%
CCN(CC)CCSc1nc(O)c(-c2ccccc2)c(=O)n1-c1ccccc1	7%	2%	-2%	0%	-2%	-28%
COc1ccc(C(=O)OCc2ccc(Br)cc2)cc1OC	/	/	/	23%	/	/
O=C(NC1CCOC2(CCOCC2)C1)c1cnc2c(O)cccn2c1=O (centres undefined)	/	/	/	72%	/	/
N#CC(=C1C=C(Br)C(=NO)C=C1Cl)c1ccc(Cl)cc1	4.6µM*	2.6µM*	/	?	/	/
O=C1COc2ccc(-c3csc(-c4ccc(F)cc4)n3)cc2N1	?	-11%	/	/	/	/
COc1cccc(N2C(=O)CN(Cc3cc(OC)c(OC)c(OC)c3)C2=S)c1	-3%	21µM*	6%	0%	2%	0%
COc1cc(Cl)ccc1NC(=S)N(CCCN1CCOCC1)Cc1cn(C)c2ccccc12	16µM*	21µM*	?	2%	11µM*	?
CCC(C)(C)N1CC(=O)N(Cc2ccccc2)C(c2ccc(OC)cc2)C1=O (centres undefined)	9.2µM*	18µM*	1%	0%	9%	-1%
Cc1ccc(S(=O)(=O)N2CCOC2CNC(=O)C(=O)NCc2ccc(Cl)cc2)cc1 (centres undefined)	?	21µM*	-1%	-16%	22%	23µM*
CCNc1c(NC(=O)Nc2ccccc2Br)c(=O)oc2ccccc12	/	/	/	-12%	/	/
CC(C)c1ncncc1C(=O)NCCNc1cnccn1	/	/	/	8%	/	/
CCS(=O)(=O)N1CCc2cc(C(=O)NCc3ccc(Cl)cc3)ccc21	?	16µM*	/	-29%	/	/
O=C(NCC1COc2ccccc2O1)c1c[nH]c2ccc(S(=O)(=O)N3CCOCC3)cc2c1=O (centres undefined)	12µM*	13µM*	2%	118%	37%	?
O=C(CCCCCn1c(=O)[nH]c2ccccc2c1=O)N1CCN(c2cccc(C(F)(F)F)c2)CC1	0.58µM*	0.58µM*	/	-14%	/	/
Cc1[nH]n(-c2cccc([N+](=O)[O-])c2)c(=O)c1-c1ccccc1	-24%	?	-4%	?	?	-19%
CCOC(=O)c1cc(-c2ccccc2)n(CCCC(=O)Nc2cccc(C)c2)c1C	16µM*	16µM*	/	-30%	/	/
FC(F)(F)c1cc(N=Cc2ccc(-c3ccccc3)cc2)cc(C(F)(F)F)c1	/	/	/	35%	/	/

Screening data as filed in PubChem BioAssay.
